From PubChem BioAssay
The sample as a whole holds a higher share of hits than the screen did.
Cruzain inh Det: blocks cruzain activity in presence of Triton detergent | purified cruzain, Z-FR-AMC fluorescence, 0.01% Triton | 200,000 tested, 0.43% active | AID 1478 | P25779 | Potency, µM, actives largely listed as inhibitors; note: nearly all actives have a fitted effect of over 40% in size
Target sequence (P25779 123-467 limits assumed): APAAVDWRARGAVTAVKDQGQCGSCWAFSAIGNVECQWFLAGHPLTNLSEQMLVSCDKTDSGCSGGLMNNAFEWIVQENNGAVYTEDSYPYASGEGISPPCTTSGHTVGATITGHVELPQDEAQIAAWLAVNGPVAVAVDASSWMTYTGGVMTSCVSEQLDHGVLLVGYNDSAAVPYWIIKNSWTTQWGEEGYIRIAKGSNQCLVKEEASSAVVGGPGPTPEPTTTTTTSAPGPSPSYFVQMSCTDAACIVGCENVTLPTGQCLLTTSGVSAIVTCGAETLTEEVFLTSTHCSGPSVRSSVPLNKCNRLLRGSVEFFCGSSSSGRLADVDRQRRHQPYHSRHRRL
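Purified cruzain (1.5 nM final) was preincubated with compounds for 15 min at room temperature in 100 mM sodium acetate pH 5.5, 5 mM DTT, 0.01% Triton X-100. Reaction started with 2 uM Z-FR-AMC; AMC fluorescence change over 60 s gave activity.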
Cruzain noTriton: blocks cruzain activity in detergent-free assay. P25779. purified cruzain, Z-FR-AMC fluorescence, no detergent. Potency, µM, most hits filed as inhibitors. 200,000 tested, 2.3% active; note: nearly all actives have a fitted effect of over 40% in size
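Detergent-free condition (0.00005% Triton X-100) in acetate buffer pH 5.5 with DTT. 1.5 nM enzyme and compound were pre-mixed 15 min, then 2 uM Z-FR-AMC substrate added; reaction progress from fluorescence change between first and third reads (60 s).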
NS1 function inh: inhibitors of influenza NS1 protein function; Potency, µM (series often up to 46.1 µM); AID 2326; 270,000 tested, 0.4% active; calls by dose curve; note: actives are rising curves; nearly all actives have a fitted effect of over 50% in size
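In this qHTS, NS1 from influenza A is expressed in budding yeast, where it slows growth. Cells are switched from glucose to 2% galactose medium (pH 6.0, -URA), treated with compound, and growth recovery is read at OD600.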
Of the large screens only hits and unclear results are named; the others gave an inactive call. Unless noted, calls come from the whole dose curve; as a rule, active = well fitted curve in the direction sought with a large enough effect; inconclusive = small, poorly fitted or top-dose-only effect, or another doubt; inactive = no such curve, though single readings can be large; an effect the other way counts as inactive or inconclusive.

COc1ccc(C2C(C#N)=C(N)OC3=C2C(=O)CCC3)cc1Cn1cc([N+](=O)[O-])cn1 (stereo not given)	none
CCCCC[C@H](O)/C=C/C=C/C/C=C\CCCC(=O)O	none (no result: NS1 function inh)
Cc1oc2ncn(C)c(=O)c2c1C(=O)N(C)c1ccccc1F	none (no result: NS1 function inh)
Cc1ccc2oc(-c3cccc(NC(=S)NC(=O)/C=C/c4ccco4)c3)nc2c1	Cruzain noTriton 3.98µM, NS1 function inh inconclusive
COc1ccc(-c2c(C#N)c(SCC(=O)Nc3ccc(C)c(C)c3)nc(C)c2C(=O)Nc2ccc(Cl)cc2)cc1	Cruzain noTriton 6.31µM (no result: NS1 function inh)
Cc1ccc2cc3cc(C(=O)N(C)c4ccccc4C)oc3nc2c1	none (no result: NS1 function inh)
Cc1nn(-c2ccccc2)c2c1N(CC(=O)NCc1ccc(N(C)C)cc1)C(=O)CS2	none (no result: NS1 function inh)
CCOC(=O)c1cnc2ccc(OC(F)(F)F)cc2c1Nc1ccccc1C(=O)O	none (no result: NS1 function inh)
CCOc1ccccc1NC(=O)c1ccc2c(Cl)c3c(nc2c1)CCC3	none (no result: NS1 function inh)
CCOc1ccc(S(=O)(=O)c2c(C(=O)c3ccc(CC)cc3)cnc3ccc(C)cc23)cc1	Cruzain noTriton 20µM (no result: NS1 function inh)
O=C(CNC(=O)C1CCCCC1)NC1CCCCC1	none (no result: Cruzain inh Det, Cruzain noTriton)
CCOc1ccc(C(=O)c2cnc3ccc(Cl)cc3c2S(=O)(=O)c2ccc(C)cc2)cc1	none (no result: NS1 function inh)
COc1ccccc1-n1ncc2c(=O)[nH]c(SCC(=O)Nc3ccc(Cl)cc3)nc21	none (no result: NS1 function inh)
O=C(NCCO)c1ccc(Cl)c(Cl)c1	none
O=C(Cc1csc(Nc2nc(=S)[nH]c3ccccc23)n1)NCc1cccc(Cl)c1	Cruzain noTriton 3.98µM
CN(/N=C\c1ccccc1O)c1ccc2ccccc2n1	none
CC(C)Nc1cc(N2CCN(C3CCCCC3)CC2)c2noc3c2c1C(=O)c1ccccc1-3	none (no result: NS1 function inh)
COc1ccc(/C=N/NC(=O)c2cccc(Br)c2)cc1Cn1cc(Cl)cn1	Cruzain noTriton inconclusive
Nc1cc(C(=O)OCC(=O)NC(c2ccccc2)c2ccccc2)ccc1Cl	Cruzain noTriton 25.1µM
O=C(NC1CCCC1)c1ccc2nc[nH]c2c1	none
O=C(Nc1nc(-c2ccc(S(=O)(=O)N3CCCC3)cc2)cs1)c1cccs1	none
CCOC(=O)c1cccc(NC(=O)CN2C(=O)c3ccccc3Sc3ncccc32)c1	Cruzain noTriton inconclusive (no result: NS1 function inh)
COc1ccc(-c2nc(C)c(CCNC(=O)c3cc(OC)c(OC)c(OC)c3)s2)cc1OC	Cruzain noTriton inconclusive (no result: NS1 function inh)
Cc1ccc(CNC(=O)Cc2csc(Nc3nc(=S)[nH]c4ccccc34)n2)cc1	Cruzain noTriton 10µM
COc1ccc(C2C(C#N)=C(N)Oc3c2c(=O)oc2ccccc32)cc1Cn1cc([N+](=O)[O-])cn1 (stereo not given)	Cruzain noTriton 25.1µM
COc1ccc(NC(=O)CN2C(=O)C(C)N=C(c3ccccc3)c3ccccc32)cc1OC (stereo not given)	Cruzain noTriton inconclusive (no result: NS1 function inh)
O=C(O)CSc1nnc2c3ccccc3c3ccccc3c2n1	none
Cc1nc(N)sc1C(=O)N/N=C/c1ccc([N+](=O)[O-])cc1	none (no result: Cruzain inh Det, Cruzain noTriton)
O=C(Nc1nc2c(Cl)cccc2s1)c1ccc(S(=O)(=O)N2CCc3ccccc32)cc1	Cruzain noTriton 3.16µM (no result: NS1 function inh)
CCOC(=O)Oc1ccc2c(=O)c(Oc3cccc(C)c3)coc2c1	none
Cc1ccc(C)c(CN2C(=O)C3(c4ccccc42)N(c2cccc(C(F)(F)F)c2)C(=O)CS3(=O)=O)c1 (stereo not given)	Cruzain noTriton 1.26µM (no result: NS1 function inh)
COc1ccc2c(c1)c1nnc(SCC(=O)N3C(C)CCCC3C)nc1n2C (stereo not given)	Cruzain inh Det 17.8µM
Cc1cccc2sc(NC(=O)c3cccc(S(=O)(=O)N4CCc5ccccc54)c3)nc12	Cruzain noTriton 10µM
COc1ccc(N(CC(=O)N/N=C/c2ccc(-c3ccc([N+](=O)[O-])cc3)o2)S(=O)(=O)c2ccc(C)cc2)cc1	Cruzain noTriton 3.98µM
CC(C)(C)c1ccc(/C=C/C(=O)c2ccc(NC3=NCCCS3)cc2)cc1	Cruzain noTriton 31.6µM
COc1cc([N+](=O)[O-])ccc1NC(=O)CC1SC(=Nc2ccc(F)cc2)N(CCC2=CCCCC2)C1=O (stereo not given)	Cruzain noTriton 10µM, NS1 function inh inconclusive
CCOC(=O)c1cc(S(=O)(=O)N2CCN(c3ccc(C(C)=O)cc3)CC2)[nH]n1	none (no result: NS1 function inh)
COc1cc2nc(NC(=O)c3ccc(S(=O)(=O)N4CCc5ccccc54)cc3)sc2cc1OC	none (no result: NS1 function inh)
CCc1ccc(NC(=O)CC2C(=O)N(c3cccc(C)c3)C(=O)N2Cc2cccs2)cc1 (stereo not given)	none (no result: NS1 function inh)
O=S(=O)(NCC(c1cccs1)S(=O)(=O)c1ccccc1)c1ccc(F)cc1 (stereo not given)	none (no result: NS1 function inh)
Cc1cccc(Cn2cccc2CNS(=O)(=O)c2ccccc2F)c1	none (no result: NS1 function inh)
Cc1ccc2oc(-c3cccc(NC(=S)NC(=O)c4cccs4)c3)nc2c1	Cruzain noTriton inconclusive
O=C(O)Cc1ccc([N+](=O)[O-])cc1[N+](=O)[O-]	none
O=C(CS(=O)(=O)c1cccc2nsnc12)N1CCN(c2cccc(C(F)(F)F)c2)CC1	Cruzain noTriton inconclusive (no result: NS1 function inh)
NCCSC(c1ccccc1)c1ccccc1	none
Cc1ccc(-c2csc(NC(=O)c3ccc(S(=O)(=O)N4CCc5ccccc54)cc3)n2)cc1	Cruzain noTriton 5.01µM
COc1ccc(-c2nc(CSCC(=O)N3CCN(c4ccc(F)cc4)CC3)c(C)o2)cc1	Cruzain noTriton inconclusive (no result: NS1 function inh)
COc1ccc(-c2csc(NC(=S)NC(=O)/C=C/c3ccccc3)n2)cc1Br	none (no result: Cruzain inh Det, Cruzain noTriton)
Cc1cc(C)c(-c2csc(NC(=O)COC(=O)c3ccc4c(c3)OCO4)n2)c(C)c1	Cruzain noTriton inconclusive
COc1ccc(OC)c(NC(=O)CC2SC(=Nc3ccc(F)cc3)N(CCC3=CCCCC3)C2=O)c1 (stereo not given)	Cruzain noTriton 20µM
Cc1ccc(C(=O)c2oc3ccccc3c2NC(=O)COc2ccccc2Cl)cc1	none (no result: NS1 function inh)
COc1ccc(N=C2SC(CC(=O)Nc3ccc(OC)cc3OC)C(=O)N2C)cc1 (stereo not given)	Cruzain noTriton inconclusive
COC(=O)CC[C@@H](C)[C@H]1CC[C@H]2[C@@H]3CC[C@@H]4C[C@H](O)CC[C@]4(C)[C@H]3C[C@H](O)[C@]12C	Cruzain noTriton inconclusive (no result: NS1 function inh)
Cc1c(Cl)ccc2sc(NC(=O)c3ccc(S(=O)(=O)N4CCCc5ccccc54)cc3)nc12	Cruzain noTriton inconclusive (no result: NS1 function inh)
CCOc1cccc2sc(NC(=O)c3ccc(S(=O)(=O)N4CCCc5ccccc54)cc3)nc12	Cruzain noTriton 2µM (no result: NS1 function inh)
COc1ccc(N(CC(=O)N/N=C/c2ccc(-c3ccc([N+](=O)[O-])cc3)o2)S(=O)(=O)c2ccc(C)cc2)cc1Cl	Cruzain noTriton 6.31µM
COc1ccc2[nH]cc(CCNc3ccnc(-c4ccccc4Cl)n3)c2c1	none (no result: NS1 function inh)
Cc1ccc(N2C(=O)CS(=O)(=O)C23C(=O)N(Cc2ccccc2C)c2ccccc23)cc1Cl (stereo not given)	Cruzain noTriton 2µM (no result: NS1 function inh)
CCOC(=O)N1CCN(Cc2nc3cc(NC(=O)c4ccc([N+](=O)[O-])cc4)ccc3n2C(C)C)CC1	Cruzain noTriton inconclusive (no result: NS1 function inh)
O=C(CSc1nnc2c3ccccc3c3ccccc3c2n1)Nc1ccccc1F	Cruzain noTriton 7.94µM
